# “And” between values parts separate entries of the source, which are not always exact repeats. Identical values can stand only once. The source made the active and inactive calls. Unless noted, how the calls were made is not given here.
# Legend:
# [1] = compounds altering circadian rhythm period length – cell-based, LOPAC library, luminescence reporter (AID 2774); details: circadian reporter cells, at 7 µM, actives lie on both sides;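 further: values are relative to mean of DMSO wells on each plate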
# [2] = compounds altering viability of human ES cells (AID 493140); details: human embryonic stem cell survival screen; stronger effect = higher value;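 further: cells exposed to compounds for four days before counting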
# [3] = P. berghei load reduction in hepatocytes – cell-based, HepG2, luciferase luminescence, HepG2 viability, primary screen (AID 624349; in the data active means parasite load remaining mostly below about 12%, no sharp cut-off; inactive means mostly above about 10%;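 further: 100% = mean of DMSO negative control wells on the same plate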); details: P. berghei liver stage in HepG2, luciferase luminescence, concentration not given here; parasite load remaining: stronger effect = lower value; viability: measured here: HepG2 viability without parasites
# [4] = tested on: Hepatitis C virus NS3 helicase; assay: blockers of NS3h binding to ssDNA – biochemical, fluorescence polarization, LOPAC1280 library, primary screen (AID 687035; in the data active means inhibition above about 37%); details: Purified HCV NS3 helicase, Cy5-dT15 ssDNA binding fluorescence polarization; stronger effect = higher value; concentration not given here
# [5] = compounds altering Cy5-DNA-NS3h complex signal – biochemical, LOPAC1280, artefact control for HCV NS3 helicase inhibitor project (AID 687037); details: Cy5-DNA-NS3h complex fluorescence interference counterscreen
# [6] = Wnt pathway potentiators raising nuclear beta-catenin – imaging, WNT3A-conditioned medium, mouse C2C12, NPC library, primary screen (AID 1117326; in the data active means nuclear beta-catenin stimulation mostly above about 4.2%, no sharp cut-off; inactive means mostly below about 10%); details: stronger effect = higher value
# [7] = stimulators of insulin release from INS-1E, primary screen, cell-based, 5 mM glucose, NPC library (AID 1117329;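 active means compound raises insulin release from rat beta cells at 5 mM glucose, no numeric limit stated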); details: rat INS-1E insulin secretion, at 10 µM, stronger effect = higher value
# [8] = growth inhibition of GSK3B-pretreated HCT116 cells – cell-based, CellTiter-Glo, 0.2 to 20 µM (AID 1117336;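 active means compounds lowering colon cancer cell viability after pretreatment blocking the GSK3B kinase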); details: HCT116 viability after GSK3B inhibitor, at 20 µM, stronger effect = higher value
# [9] = inhibition of endothelial tube formation, primary screen, imaging, VEGF stimulated, CD31 staining, tube area, NPC library (AID 1117340;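 active means compound that reduces growth-factor-driven endothelial tube area in a mixed cell culture, no cutoff stated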); details: VEGF-stimulated ADSC/ECFC co-culture, at 10 µM, stronger effect = higher value
# [10] = GLP1 release stimulators, primary, NCI-H716, NPC library (AID 1117341;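 active means compound raises GLP1 secretion from the human gut endocrine cells, with no numeric limit stated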); details: NCI-H716 cells, at 10 µM, stronger effect = higher value
# [11] = HCT116 colon cancer cell growth inhibition, primary screen, CellTiter-Glo luminescence, NPC library (AID 1117342;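 active means compounds that lower survival of HCT116 colon cancer cells in the luminescence readout, no numeric limit stated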); details: at 20 µM (top of the series)
# [12] = reduced SW480 viability measured with CellTiter-Glo, NPC library, primary (AID 1117343;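 active means compounds that lower viability of the colon cancer cells in the luminescence readout, with no numeric limit stated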); details: CellTiter-Glo luminescence; at 20 µM (top of the series)
# [13] = NPC library primary testing for decreased DLD-1 cell viability via CellTiter-Glo (AID 1117346;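 active means compounds that lower survival of DLD-1 colon cancer cells in the luminescence readout, no cutoff given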); details: DLD-1 viability, CellTiter-Glo luminescence; at 20 µM (top of the series)
# [14] = tested on: Aerobactin synthetase IucA (Klebsiella pneumoniae, hypervirulent); assay: biochemical IucA inhibition screen of LOPAC library by absorbance (AID 1346212); details: IucA enzyme assay, absorbance (OD) readout; stronger effect = lower value;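 tested at 8 µM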;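 further: 100% = no compound wells and 0% = no enzyme wells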
# [15] = viability loss with induced miR-34 in A549 – imaging, A549 dox-inducible miR-34, nuclei and caspase counts, primary screen (AID 1347080;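 active means compounds whose cell count with miR-34 switched on is under 0.7 times the count with it off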); details: A549 miR-34 inducible, Hoechst nuclei count, 48 h
# [16] = galactose survival enhancers in mitochondrial complex I cybrids – cell-based, galactose medium, ATP luminescence, primary screen (AID 1645843;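 active means z-score of at least 1.8 in each of two replicates, scored against plate mean and spread of sample wells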;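 further: positive z means more ATP and so rescue of galactose-driven cybrid death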); details: complex I mutant cybrid cells, 72 h, stronger effect = higher value
# [17] = MELAS cybrid and Rieske KO viability enhancers – cell-based, MELAS cybrids, Rieske KO mouse fibroblasts, CellTiter-Glo, primary screen (AID 1508586;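 active means mean z-score across replicates of 1.96 or higher in either the MELAS or the Rieske mutant cell line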;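 further: z relative to plate mean and SD of compound and empty wells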); details: low glucose
# [18] = EMT-state selective cytotoxicity in co-culture – imaging, PC-3E GFP, TEM4-18 mCherry, primary screen (AID 1345086;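 active means compounds killing one labelled cell type while sparing the other, by normalised counts and ratio limits, not self-fluorescent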;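 on all read-outs here: cells exposed to compound for 72 h before imaging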;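 on red/green cell ratio (normalised): normalised mesenchymal count divided by normalised epithelial count so high means epithelial killing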); details: PC-3E GFP / TEM4-18 mCherry co-culture, imaging cell counts, at 1 µM; for red/green cell ratio (normalised): actives lie on both sides
# [19] = target: NAD(+) hydrolase SARM1 (Homo sapiens) (UniProt Q6SZW1); assay: blocking NAD cleavage by SARM1 SAM-TIR – cell lysate, NAD-Glo luminescence (AID 1508614;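 active means compound whose remaining NAD level is above about 45 nM, limit read from the data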); details: SAM-TIR HEK293T lysate NADase, at 1 µM, stronger effect = higher value
# NAD(+) hydrolase SARM1 (Homo sapiens), sequence (Q6SZW1 whole entry, looked up): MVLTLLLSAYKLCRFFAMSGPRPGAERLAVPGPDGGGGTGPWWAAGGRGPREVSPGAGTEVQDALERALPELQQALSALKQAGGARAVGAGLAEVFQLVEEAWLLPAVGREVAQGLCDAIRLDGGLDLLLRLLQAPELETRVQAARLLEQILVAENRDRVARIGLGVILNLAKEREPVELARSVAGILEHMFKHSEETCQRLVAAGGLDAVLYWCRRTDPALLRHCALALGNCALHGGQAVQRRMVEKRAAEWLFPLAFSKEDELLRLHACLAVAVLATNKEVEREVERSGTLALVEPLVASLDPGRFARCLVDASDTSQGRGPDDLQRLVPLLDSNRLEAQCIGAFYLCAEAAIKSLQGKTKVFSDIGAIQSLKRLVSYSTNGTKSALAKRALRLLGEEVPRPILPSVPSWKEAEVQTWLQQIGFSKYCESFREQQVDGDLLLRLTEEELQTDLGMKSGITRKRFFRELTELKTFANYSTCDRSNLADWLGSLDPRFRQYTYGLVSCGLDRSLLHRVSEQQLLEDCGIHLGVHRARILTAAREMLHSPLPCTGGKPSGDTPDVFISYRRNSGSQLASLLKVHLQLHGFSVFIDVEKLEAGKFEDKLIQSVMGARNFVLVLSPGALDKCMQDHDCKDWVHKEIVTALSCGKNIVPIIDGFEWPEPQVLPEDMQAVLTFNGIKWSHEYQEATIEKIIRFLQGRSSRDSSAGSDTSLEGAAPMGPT
# [20] = measured here: relative caspase fold change +Dox/-Dox
# [21] = measured here: total cells with miR-34 induction, stronger effect = lower value
# [22] = measured here: total cells without miR-34 induction
# [23] = measured here: epithelial PC-3E GFP cell survival
# [24] = measured here: mesenchymal TEM4-18 mCherry cell survival
smiles,measurement,setting,value
CCCCc1ccc(C(=O)O)nc1,period change,[1],-0.03 h (inactive)
same,survival,[2],6.17 (inactive)
same,parasite load remaining,[3],113% (inactive) and 80.1% (inactive)
same,viability,[3],102% and 74.9%
same,inhibition,[4],-3% (inactive)
same,fluorescence ratio (interference),[5],1.1 (inactive)
same,nuclear beta-catenin stimulation,[6]; at 10 µM,0.7% (inactive)
same,nuclear beta-catenin stimulation,"[6]; stimulation, at 2 µM",2.6%
same,insulin secretion stimulation,[7],0.5% (inactive)
same,viability decrease,[8],9.1% (inactive)
same,tube area decrease,[9],-19.3% (inactive)
same,GLP1 secretion stimulation,[10],-1.2% (inactive)
same,inhibition of viability,[11],25.9% (inactive)
same,viability decrease (inhibition),[12],82.1% (active)
same,viability decrease (inhibition),[13],3.1% (inactive)
same,remaining activity,[14],102% (inactive)
same,fold change,[15]; stronger effect = lower value,0.891 (inactive) and 0.841 (inactive)
same,fold change,[15]; [20],1.39 and 1.24
same,cell count,[15]; [21],9790 and 8980
same,cell count,[15]; [22],11000 and 10700
same,z-score,[16],0.395 (inactive)
CC(=O)[C@H]1CC[C@H]2[C@@H]3CC[C@H]4C[C@H](O)CC[C@]4(C)[C@H]3C(=O)C[C@]12C,period change,[1],-0.1 h (inactive)
same,survival,[2],20.1 (inactive)
same,parasite load remaining,[3],70.8% (inactive)
same,viability,[3],72.4%
same,inhibition,[4],-1% (inactive)
same,fluorescence ratio (interference),[5],1 (inactive)
same,nuclear beta-catenin stimulation,[6]; at 10 µM,0.5% (inactive)
same,nuclear beta-catenin stimulation,"[6]; stimulation, at 2 µM",-0.7%
same,insulin secretion stimulation,[7],3.1% (inactive)
same,viability decrease,[8],28% (inactive)
same,tube area decrease,[9],-23.1% (inactive)
same,GLP1 secretion stimulation,[10],-1.7% (inactive)
same,inhibition of viability,[11],41.1% (inactive)
same,viability decrease (inhibition),[12],67.8% (active)
same,viability decrease (inhibition),[13],19.9% (inactive)
same,remaining activity,[14],112% (inactive)
same,fold change,[15]; stronger effect = lower value,1.12 (inactive) and 0.844 (inactive)
same,fold change,[15]; [20],0.8 and 0.773
same,cell count,[15]; [21],11000 and 8700
same,cell count,[15]; [22],9770 and 10300
same,z-score,"[17]; MELAS cybrid survival, CellTiter-Glo 48 h, stronger effect = higher value",0.566 (inactive)
same,z-score,"[17]; Rieske KO mouse fibroblast survival, CellTiter-Glo 72 h",0.0524
same,z-score,[16],-0.315 (inactive)
CC(O)CN1CCN(CC(=O)[O-])CCN(CC(=O)[O-])CCN(CC(=O)[O-])CC1.[Gd+3] (stereo not drawn),nuclear beta-catenin stimulation,[6]; at 10 µM,-1.8% (inactive)
same,nuclear beta-catenin stimulation,"[6]; stimulation, at 2 µM",-0.7%
same,insulin secretion stimulation,[7],3.6% (inactive)
same,viability decrease,[8],7.8% (inactive)
same,tube area decrease,[9],9.4% (inactive)
same,GLP1 secretion stimulation,[10],-4.3% (inactive)
same,inhibition of viability,[11],0.7% (inactive)
same,viability decrease (inhibition),[12],-1.9% (inactive)
same,viability decrease (inhibition),[13],-6.4% (inactive)
same,red/green cell ratio (normalised),[18],0.9 (inactive)
same,normalised cell number,[18]; [23],1.27
same,normalised cell number,[18]; [24],1.14
same,fold change,[15]; stronger effect = lower value,0.973 (inactive)
same,fold change,[15]; [20],0.913
same,cell count,[15]; [21],8990
same,cell count,[15]; [22],9240
same,remaining NAD,[19],10 nM (inactive)
CCOC(=O)CC(SP(=S)(OC)OC)C(=O)OCC (stereo not drawn),nuclear beta-catenin stimulation,[6]; at 10 µM,1% (inactive)
same,nuclear beta-catenin stimulation,"[6]; stimulation, at 2 µM",-0.1%
same,insulin secretion stimulation,[7],-1.5% (inactive)
same,viability decrease,[8],-29.7% (inactive)
same,tube area decrease,[9],18% (inactive)
same,GLP1 secretion stimulation,[10],0.7% (inactive)
same,inhibition of viability,[11],-0.33% (inactive)
same,viability decrease (inhibition),[12],27% (inactive)
same,viability decrease (inhibition),[13],-18% (inactive)
same,red/green cell ratio (normalised),[18],1.05 (inactive)
same,normalised cell number,[18]; [23],1.11
same,normalised cell number,[18]; [24],1.16
same,fold change,[15]; stronger effect = lower value,0.857 (inactive)
same,fold change,[15]; [20],0.964
same,cell count,[15]; [21],7400
same,cell count,[15]; [22],8640
same,remaining NAD,[19],10 nM (inactive)
